This is an account of results in PubChem BioAssay (NCATS).

Each structure is given as a SMILES string. Results filed as inconclusive are left out. Unmarked numbers belong to inactive results. Calls of active or inactive are those of the source. Calls follow the shape of the dose curve; as a rule, active = well fitted curve in the direction sought with a large enough effect; inconclusive = small, poorly fitted or top-dose-only effect, or another doubt; inactive = no such curve, though single readings can be large; an effect the other way counts as inactive or inconclusive.

In experiment [1] the target is ATP-dependent 6-phosphofructokinase (Trypanosoma brucei brucei) (UniProt O15648). In words: qHTS Assay to Find Inhibitors of T. brucei phosphofructokinase: hit validation (AID 492961).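 Also: luminescence reports ADP formed as PFK phosphorylates fructose-6-phosphate with ATP; % is scaled to controls: 0 for no effect and ±100 for the full control effect.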 The gist of the method: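 ADP-Glo luminescence read-out of ADP formed by 1.25 nM PFK from 0.1 mM ATP and 0.5 mM F6P (TEA pH 8.0, 45 min, RT). Compounds titrated; activity normalized to no-enzyme and full-enzyme controls.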
A general note: In qHTS, concentration-response curves come from the screen itself.

Experiment [2] can be described thus: qHTS profiling for inhibitors of Plasmodium falciparum proliferation (AID 504749). Also: potency is read from the fitted curve at half-maximal effect.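 As to activity, negative = inhibition: 0% = DMSO vehicle and full inhibition = artemisinin control.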 As to all read-outs here: nearly all actives have a fitted effect of over 60% in size. The following applies: P. falciparum in erythrocytes, SYBR Green DNA, 72 h; for activity, negative = inhibition: at 28.7 µM (top of the series). The gist of the method: (§1)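 Three-day growth assay of blood-stage parasites in erythrocytes (0.3% parasitemia, 2.5% hematocrit) at 37 C, 5% CO2, quantified by SYBR Green DNA staining after overnight detergent lysis.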

Another experiment concerns 3D7. The description is as above. The following applies: P. falciparum in erythrocytes, SYBR Green DNA, 72 h; series mostly up to 28.7 µM. The gist of the method:
as §1

Another experiment deals with AA1029. The description is as above. The following applies: P. falciparum in erythrocytes, SYBR Green DNA, 72 h; series mostly up to 28.7 µM. The gist of the method: as §1
Another experiment has as its system AS120. Described as above. The following applies: P. falciparum in erythrocytes, SYBR Green DNA, 72 h; series mostly up to 28.7 µM. The gist of the method:
as §1

Another experiment has as its system ATS189. Described as above. The following applies: P. falciparum in erythrocytes, SYBR Green DNA, 72 h; series mostly up to 28.7 µM. The gist of the method: as §1
A further experiment relates to C2A. The experiment is described as above. The following applies: P. falciparum in erythrocytes, SYBR Green DNA, 72 h; series mostly up to 28.7 µM. The gist of the method: as §1
For a further experiment, the system named is CP185. The experiment is described as above. The following applies: P. falciparum in erythrocytes, SYBR Green DNA, 72 h; series mostly up to 28.7 µM. The gist of the method:
as §1

The test system of a further experiment is CP191. The experiment is described as above. The following applies: P. falciparum in erythrocytes, SYBR Green DNA, 72 h; series mostly up to 28.7 µM. The gist of the method:
as §1

The test system of another experiment is CP192. The experiment is described as above. The following applies: P. falciparum in erythrocytes, SYBR Green DNA, 72 h; series mostly up to 28.7 µM. The gist of the method:
as §1

Another experiment deals with CP194. Described as above. The following applies: P. falciparum in erythrocytes, SYBR Green DNA, 72 h; series mostly up to 28.7 µM. The gist of the method: as §1
The next experiment relates to CP211. The description is as above. The following applies: P. falciparum in erythrocytes, SYBR Green DNA, 72 h; series mostly up to 28.7 µM. The gist of the method: as §1
The test system of a further experiment is CP217. Described as above. The following applies: P. falciparum in erythrocytes, SYBR Green DNA, 72 h; series mostly up to 28.7 µM. The gist of the method:
as §1

A further experiment has as its system CP237. The experiment is described as above. The following applies: P. falciparum in erythrocytes, SYBR Green DNA, 72 h; series mostly up to 28.7 µM. The gist of the method:
as §1

In another experiment the test system is CP238. The description is as above. The following applies: P. falciparum in erythrocytes, SYBR Green DNA, 72 h; series mostly up to 28.7 µM. The gist of the method: as §1
A further experiment deals with CP247. The description is as above. The following applies: P. falciparum in erythrocytes, SYBR Green DNA, 72 h; series mostly up to 28.7 µM. The gist of the method:
as §1

The subject of another experiment is CP252. Described as above. The following applies: P. falciparum in erythrocytes, SYBR Green DNA, 72 h; series mostly up to 28.7 µM. The gist of the method:
as §1

The test system of another experiment is CP286. The description is as above. The following applies: P. falciparum in erythrocytes, SYBR Green DNA, 72 h; series mostly up to 28.7 µM. The gist of the method:
as §1

In another experiment the test system is Dd2. The description is as above. The following applies: P. falciparum in erythrocytes, SYBR Green DNA, 72 h; series mostly up to 28.7 µM. The gist of the method:
as §1

A further experiment relates to P94_40. The description is as above. The following applies: P. falciparum in erythrocytes, SYBR Green DNA, 72 h; series mostly up to 28.7 µM. The gist of the method:
as §1

ATP-dependent 6-phosphofructokinase (Trypanosoma brucei brucei), sequence (O15648 whole entry, looked up): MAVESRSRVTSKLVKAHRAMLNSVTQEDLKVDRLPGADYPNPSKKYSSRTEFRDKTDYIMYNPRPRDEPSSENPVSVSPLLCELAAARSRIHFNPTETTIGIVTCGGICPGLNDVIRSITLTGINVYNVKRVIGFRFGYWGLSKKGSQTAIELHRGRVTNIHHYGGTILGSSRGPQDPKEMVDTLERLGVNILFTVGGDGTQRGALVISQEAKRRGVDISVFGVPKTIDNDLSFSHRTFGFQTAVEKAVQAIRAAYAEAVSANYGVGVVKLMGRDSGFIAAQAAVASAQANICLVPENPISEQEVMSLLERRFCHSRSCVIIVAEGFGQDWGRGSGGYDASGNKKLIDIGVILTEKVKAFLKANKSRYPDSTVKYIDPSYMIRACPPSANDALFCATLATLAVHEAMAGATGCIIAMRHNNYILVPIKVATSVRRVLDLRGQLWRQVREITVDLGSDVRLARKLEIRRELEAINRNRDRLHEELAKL

With `OCC1O[C@H](O[C@H]2C(O)C(O)C(O)O[C@@H]2CO)C(O)C(O)C1O` (stereo not given in full), the Potency entry (in experiment [1]; in the experiment on 3D7; in the experiment with AA1029; in the experiment with AS120; in the experiment with ATS189; in the experiment with C2A) was “inactive” throughout. Besides, the Potency result in the experiment on CP185, with CP191, in the experiment with CP192, in the experiment on CP194, in the experiment on CP211 and in the experiment with CP217 was “inactive” in each case. The Potency result with CP237, in the experiment on CP238, in the experiment with CP247, in the experiment with CP252, with CP286 and in the experiment with Dd2 was “inactive” each time. For the same compound, the Potency result in the experiment on P94_40 is “inactive”. The values for the activity, negative = inhibition in experiment [2] (parasite line A) and in experiment [2] (parasite line B) were 7.88% and 6.42%, respectively.
`C[C@H]1[C@@H](OC(=O)CCC(=O)O)OC2OC3(C)CC[C@H]4[C@H](C)CC[C@@H]1[C@@]24OO3` (stereo not given in full): in [1], the Potency result is “inactive”. The Potency was 4 nM (active) in [2] (parasite line A); 3.5 nM (active) in experiment [2] (parasite line B); 5 nM (active) in the experiment with 3D7; 6.3 nM (active) with AA1029; 5 nM (active) with AS120; 2.8 nM (active) with ATS189. Besides, the Potency in the experiment with C2A is 3.2 nM (active); in the experiment on CP185, 5 nM (active); in the experiment with CP191, 4.5 nM (active); in the experiment with CP192, 9.5 nM (active); in the experiment with CP194 it was 6 nM (active); in the experiment on CP211, 4.8 nM (active). Also, the Potency in the experiment on CP217 was 7.1 nM (active); in the experiment with CP237, 6.3 nM (active); in the experiment on CP238, 4.5 nM (active); in the experiment with CP247, 5 nM (active); in the experiment with CP252, 5 nM (active); in the experiment on CP286, 10 nM (active). Moreover, the Potency was 4.5 nM (active) in the experiment on Dd2 and 2.2 nM (active) in the experiment with P94_40.
For `CO/N=C(/C(=O)N[C@@H]1C(=O)N2C(C(=O)O)=C(CSc3nc(C)c(CC(=O)O)s3)CS[C@H]12)c1csc(N)n1`, the Potency result (in [1]; with 3D7; in the experiment with AA1029; with AS120; in the experiment on ATS189; in the experiment with C2A) was “inactive” in each case. The Potency result in the experiment with CP185, in the experiment with CP191, in the experiment with CP192, in the experiment on CP194, in the experiment on CP211 and in the experiment on CP217 was “inactive” throughout. Besides, the Potency entry in the experiment on CP237, in the experiment on CP238, with CP247, in the experiment on CP252, in the experiment with CP286 and with Dd2 was “inactive” in each case. The Potency entry in the experiment on P94_40 is “inactive”. Moreover, the activity, negative = inhibition is 5.91% in [2] (parasite line A) and 4.95% in [2] (parasite line B).
Consider `CN1[C@@H]2CC[C@@H]1CC(OC(=O)[C@H](CO)c1ccccc1)C2` (stereo not given in full), for which the Potency result (in [1]; in the experiment with 3D7; with AA1029; in the experiment with AS120; with ATS189; in the experiment on C2A) was “inactive” in each case. For the same compound, the Potency entry in the experiment with CP185, in the experiment on CP191, with CP192, in the experiment on CP194, with CP211 and in the experiment on CP217 was “inactive” throughout. The Potency entry in the experiment on CP237, with CP238, in the experiment with CP247, in the experiment on CP252, in the experiment on CP286 and in the experiment with Dd2 was “inactive” each time. Also, in the experiment with P94_40, the Potency entry is “inactive”. The results for the activity, negative = inhibition in [2] (parasite line A) and in experiment [2] (parasite line B) were 1.09% and 2.23%, respectively.
Consider `O=C1[C@@H]2C[C@@H]3C[C@H]1C[C@@](O)(C3)C2`, for which the Potency result (in experiment [1]; in the experiment with 3D7; in the experiment with AA1029; with AS120; in the experiment with ATS189; in the experiment with C2A) was “inactive” throughout. Besides, the Potency entry in the experiment with CP185, with CP191, in the experiment on CP192, in the experiment with CP194, with CP211 and with CP217 was “inactive” throughout. The Potency result in the experiment on CP237, in the experiment on CP238, in the experiment on CP247, in the experiment on CP252, in the experiment with CP286 and in the experiment on Dd2 was “inactive” throughout. In the experiment with P94_40, the Potency result was “inactive”. Also, the activity, negative = inhibition is -0.632% in experiment [2] (parasite line A) and 11.7% in experiment [2] (parasite line B).
